Sampled rows, rich in hits. Any-hit rate of the full collection: about 2%.
Granule exo inh: lytic granule exocytosis inhibition. 360,000 compounds, 0.66% hits. inhibition, % at 10 µM. TALL-104 LAMP-1 surface exposure, flow cytometry; cells stimulated with thapsigargin and PMA. AID 651702;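 active = inhibition above about 55%, limit read from the data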
TLR9-MyD88 block: TLR9-MyD88 interaction inhibition; Q9NR96+Q99836; CHO BLA complementation TLR9-MyD88, CCF4 FRET ratio; inhibition, % at 4.98 µM; 340,000 compounds, 0.21% hits; AID 504734;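 active = inhibition above the mean over all tested compounds plus 3 SD, cut at about 21% in these data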;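 also: 0% = DMSO only wells and 100% = clavulanate BLA inhibitor control wells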
ABHD5 PLIN5 PPI: ABHD5-PLIN5 protein interaction inhibition. Q00G26+Q8WTS1. Split G. princeps luciferase complementation, luminescence, 4 h. inhibition, % at 4 µM. 360,000 compounds, 0.78% hits;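 active = inhibition above the mean inhibition across every tested compound plus 3 SD, cut at about 22% in these data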;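 also: 0% = DMSO only wells and the 100% control is not disclosed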
Beta2AR agonist: activates human beta-2 adrenergic receptor causing internalization; P07550; response, % (test concentration not listed); Am2.2-beta2AR cells, FAP receptor internalization, flow cytometry; AID 504454; 340,000 compounds, 0.43% hits;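 active = response above a set limit, near 3 SD of response in nonfluorescent compounds, cut at about 42% in these data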
Target sequence (P07550 whole entry, looked up): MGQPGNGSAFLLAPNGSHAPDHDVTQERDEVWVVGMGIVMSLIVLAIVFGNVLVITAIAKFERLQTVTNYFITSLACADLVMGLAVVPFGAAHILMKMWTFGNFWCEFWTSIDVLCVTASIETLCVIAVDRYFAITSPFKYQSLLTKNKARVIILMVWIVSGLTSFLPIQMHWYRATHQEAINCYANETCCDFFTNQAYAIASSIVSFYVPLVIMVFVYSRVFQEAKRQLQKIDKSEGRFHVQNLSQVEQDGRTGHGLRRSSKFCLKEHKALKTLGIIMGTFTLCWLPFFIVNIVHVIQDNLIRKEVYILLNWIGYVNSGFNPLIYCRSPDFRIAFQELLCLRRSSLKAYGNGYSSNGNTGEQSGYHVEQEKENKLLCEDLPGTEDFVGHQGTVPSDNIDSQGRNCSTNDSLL
TLR4 MyD88 comp: blocks binding of human TLR4 to MyD88. HeLa CL3-4 TLR4/MyD88 BLA complementation, FRET ratio. 200,000 compounds, 0.18% hits. AID 861. inhibition, % at 8.4 µM. O00206+Q99836; in the data active = inhibition above about 25%;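 also: 0% = vehicle and 100% = reference inhibitor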
NOD2-RIPK2 inh: NOD2-RIPK2 protein interaction inhibition; O43353; CHO BLA complementation NOD2-RIPK2, CCF4 ratio; inhibition, % at 4.98 µM; 360,000 compounds, 0.38% hits; AID 624267; in the data active = inhibition above about 21%;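 also: 0% = vehicle only and 100% = reference blocker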
TLR4 MyD88 cnf: confirmation of human TLR4-MyD88 binding inhibitors | shares compounds with TLR4 MyD88 comp | HeLa CL3-4 BLA complementation, CCF4 FRET ratio | inhibition, % at 8.4 µM | 350 compounds, 50% hits;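 active = mean inhibition across three repeat runs above about 25% carried over from the earlier screen, limit read from the data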;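 also: plate controls were DMSO only for no effect and clavulanic acid blocking BLA at full dose for full effect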
BLA inhibitor ct: beta-lactamase inhibition flagged in TLR4-MyD88 counter-screen | 350 compounds, 63% hits | HeLa BLA reporter, CCF4 FRET ratio | inhibition, % at 8.4 µM | shares compounds with TLR4 MyD88 comp;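 active = mean inhibition over three repeats above about 26% taken from the earlier screen, limit read from the data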;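 also: HeLa cells stably expressing beta-lactamase reporter as counterscreen for TLR4-MyD88 inhibitors; 0% = DMSO and 100% = clavulanic acid full inhibition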
* marks the source's active call; other numbers are inactive results; / = no result given.

SMILES | Granule exo inh | TLR9-MyD88 block | ABHD5 PLIN5 PPI | Beta2AR agonist | TLR4 MyD88 comp | NOD2-RIPK2 inh | TLR4 MyD88 cnf | BLA inhibitor ct
COC(=O)C[C@H]1CC[C@H](NC(=O)Nc2ccccc2)[C@@H](CO)O1 | -2 | / | 3 | / | / | -6 | / | /
c1ccc(C[C@H]2COc3c4ccccc4nn32)cc1 | -2 | / | 3 | / | / | -1 | / | /
CCCOC(=O)c1ccc(S(N)(=O)=O)o1 | 1 | 0 | -1 | -3 | 27* | -3 | -8 | 1
Cc1oc(-c2ccccc2)cc1C(=O)Nc1cccc(/C=C\C(=O)O)c1 | 1 | 1 | 15 | -5 | 3 | -7 | / | /
Cc1noc(C)c1COC(=O)c1cnc(Cl)c(Cl)c1 | -1 | -2 | 3 | 9 | 26* | -9 | 19 | 5
CCCCC(CC)Cn1c2nc3ccccc3nc2c2c(=N)oc(C)nc21 (configuration not stated) | / | / | / | / | 48* | / | -6 | -6
Cc1c(NC(=O)CSc2nnc(-c3cccc(Cl)c3)o2)c(=O)n(-c2ccccc2)n1C | 2 | -2 | 10 | 3 | 29* | -3 | 1 | 4
NC(c1ccccc1)c1csc(NC(=O)Nc2cccc(Cl)c2)n1 (configuration not stated) | -6 | / | 3 | / | / | 2 | / | /
C=CCNc1sc(C(=O)c2ccc(Br)s2)c(N)c1C#N | -2 | -3 | 7 | 2 | 37* | -3 | 20 | 55*
COc1ccc(-c2nc(C#N)c(NCCN(C)C)o2)cc1 | 11 | -1 | 5 | -1 | 27* | 4 | -7 | 3
COc1ccc(-c2oc3ccccc3c(=O)c2OC(C)=O)cc1 | 5 | 3 | 7 | 10 | -12 | 2 | / | /
COc1cc2c3nnc(-c4ccc(F)cc4)c-3cn(Cc3cccc(F)c3)c2cc1OC | -2 | -5 | 1 | -73 | 26* | -9 | 16 | 50*
CCCCn1nc(-c2ccccc2)c2nc3ccccc3nc21 | / | / | / | / | 49* | / | 47* | 50*
Cc1ccc2c(CN(C)Cc3ccccc3)cc(=O)oc2c1C | -18 | -1 | -7 | 0 | / | -11 | / | /
COc1ccc(C(C(=O)NC2CCCC2)n2c(-c3cccs3)nc3ccccc32)cc1 (configuration not stated) | -2 | / | -5 | / | / | 1 | / | /
Nc1ccn(C2C=CC(CO)O2)c(=O)n1 (configuration not stated) | -5 | / | 0 | / | / | -5 | / | /
Cc1cc(/C=C2\Sc3ccccc3N2C)cc(C)[n+]1CC1CCCO1 (configuration not stated) | 54 | / | -3 | -229 | 36* | 0 | 23 | 41*
COc1cccc(-c2oc3c(c2C(=O)OCCN(C)C)C(O)CCC3)c1 (configuration not stated) | 4 | / | 1 | / | / | -16 | / | /
O=C(NCCCc1ccccc1)c1ccccc1 | 0 | -2 | 0 | -5 | 26* | -11 | -9 | -3
COc1ccccc1N1C(=O)CC(Sc2nccc(C)n2)C1=O (configuration not stated) | -3 | -7 | 5 | -11 | -11 | -6 | / | /
CCCCCCn1c2c(c(=N)c3c1CCC3)CCC2 | -2 | 1 | 6 | -5 | 27* | 1 | 7 | 24
CC(O)CN(Cc1cccc(Cl)c1)CC(C)O (configuration not stated) | -2 | 8 | 1 | 9 | 28* | -3 | -5 | 4
N#CC1CC(c2ccc([N+](=O)[O-])cc2)=NN1c1ccc([N+](=O)[O-])cc1 (configuration not stated) | 0 | 16 | -3 | -8 | 56* | 7 | 56* | 83*
CCCCCCCn1c2c(c(=N)c3c1CCC3)CCCC2 | 21 | 7 | 4 | -4 | 26* | -7 | 21 | 26*
N#Cc1sc2nc(-c3cccs3)cc(-c3ccc(F)cc3)c2c1N | -3 | 26* | -7 | 10 | 26* | 12 | 39* | 63*
SMILES | Granule exo inh | TLR9-MyD88 block | ABHD5 PLIN5 PPI | Beta2AR agonist | TLR4 MyD88 comp | NOD2-RIPK2 inh | TLR4 MyD88 cnf | BLA inhibitor ct
O=C(C[C@H]1CC[C@@H](NC(=O)C2CC2)[C@@H](CO)O1)NCc1ccccc1Cl | -7 | / | -11 | / | / | 8 | / | /
CC1CCN(Cc2ccc(-c3nn[nH]n3)cc2)CC1 | -1 | -19 | 3 | 0 | 27* | -2 | -5 | 4
C/C(=N\NC(=S)NCCc1ccccc1)c1ccc(O)cc1O | 6 | -17 | -3 | -6 | / | -3 | / | /
O=C1N=c2ccccc2=C1c1sc(Nc2ccc(O)cc2)nc1O | 4 | -6 | 0 | 3 | 27* | -3 | 2 | 6
CN(C)c1ccc(/C=C/c2cc[n+](C)cc2)cc1 | -5 | 3 | 8 | -773 | 26* | 1 | 11 | 21
CNc1cncc(-c2cccnc2)n1 | -7 | / | 1 | / | / | 14 | / | /
Cc1ccc(C)c(NS(=O)(=O)c2ccc(OCC(=O)NCc3ccco3)cc2)c1 | -2 | 3 | 2 | 3 | 26* | 3 | 3 | 1
CCCCn1c(N)c(N(CC(C)C)C(=O)CC(NC(=O)c2ccccc2Cl)c2ccccc2)c(=O)[nH]c1=O (configuration not stated) | 0 | -9 | -3 | / | / | -24 | / | /
CN(C)c1ccc(/C=N/N=C/c2ccccc2O)cc1 | 18 | 20 | 1 | 6 | 37* | -6 | 58* | 53*
Cn1nc(-c2ccccc2)c2nc3ccccc3nc21 | -1 | 9 | -7 | -2 | 28* | 16 | 22 | 44*
Cn1c(-c2ccc(C=O)s2)nc2c3ccccc3c3ccccc3c21 | 45 | 1 | -56 | -17 | 47* | 8 | 40* | 61*
CCN(CC)C(=O)[C@H]1C[C@H](CC(=O)NCCc2ccccn2)C(=O)N2CCc3c([nH]c4cc(CCC(=O)N(C)C)ccc34)[C@]12C | -4 | 3 | 1 | -10 | / | 5 | / | /
Cc1ccc2c(CN(C)Cc3ccc(Cl)cc3)cc(=O)oc2c1 | 30 | 5 | 5 | 2 | / | -10 | / | /
O=NN(CCF)C(=O)NC1CCS(=O)(=O)CC1 | -11 | / | 5 | / | / | -6 | / | /
CC(=O)N(CC(=O)N(CC(=O)O)c1ccc(Cl)cc1)c1ccc(Cl)cc1 | -5 | -11 | 2 | -1 | / | 1 | / | /
COc1cccc(-c2cc(C(F)(F)F)c3c(N)c(C#N)sc3n2)c1 | / | / | / | / | 27* | / | 20 | 49*
OC(CNCC1CCCO1)Cn1c2ccccc2c2ccccc21 (configuration not stated) | 2 | -11 | 7 | 3 | -6 | -1 | / | /
OCCCc1nc2n(n1)C(c1ccccc1Cl)C=C(c1cccs1)N2 (configuration not stated) | 2 | 51* | 9 | -3 | 32* | 72* | 19 | 52*
CC(=O)NS(=O)(=O)c1ccc(NC(=S)NC(=O)COc2ccccc2C)cc1 | 8 | -1 | -4 | 6 | 34* | -12 | -13 | 7
